Consider 58 molecules from PubChem BioAssay AID1259313 (Sanford-Burnham Center for Chemical Genomics, 2017).

The structures appear in SMILES notation. Screen size: about 340,000 compounds; about 8,500 (2.5%) were called active. This is one part of a sample in which actives are shown more often than they occur.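 The calls were made as follows: active = melting temperature shift of at least 10% of the positive control shift, at one fixed dose; inactive = the rest.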

The experiment deals with Glutamate receptor ionotropic, NMDA 3A (GRIN3A) ligand-binding domain. In words: binders of NR3A ligand-binding domain, primary screen, biophysical, differential scanning fluorimetry, uHTS (AID 1259313). To be noted: NR3A LBD differential scanning fluorimetry, at 25 µM, active compounds read high, 0% = protein alone, 100% = glycine-bound protein.
On to `Cc1ccc(-c2nn(-c3ccccc3)cc2C(=O)NCCCN2CCCC2=O)cc1`, for which the Tm shift relative to glycine control is -0.51% (inactive).

For the molecule `Cc1nc2ccc(NC(=S)N3CCC(C)CC3)cc2nc1C`, the Tm shift relative to glycine control was -0.26% (inactive).

`CCN=C1SC(CC(=O)Nc2ccc(C)cc2)C(=O)N1CC` (stereo not drawn): the Tm shift relative to glycine control is 0.44% (inactive).

As to `COc1ccc2oc(C(=O)NCc3ccco3)c(C)c2c1`, the Tm shift relative to glycine control was 0.95% (inactive).

Consider `O=C(CN1C(=O)CC(c2ccccc2)=Nc2ccccc21)NC1CCCCC1`, for which the Tm shift relative to glycine control was 300% (active).

For the molecule `COc1cc(OC)cc(C(=O)Nc2ccc(-c3nc4ccccc4o3)c(O)c2)c1`, the Tm shift relative to glycine control was 35.4% (active).

For the molecule `CCCC(=O)Nc1cccc(NC(=S)NC(=O)C(C)Oc2ccc(Cl)cc2Cl)c1` (stereo not drawn), the Tm shift relative to glycine control is 16% (active).

In the case of `Cc1cccc(/C=N/NC(=O)CNc2cccc3ccccc23)n1`, the Tm shift relative to glycine control is 4.98% (inactive).

`Cc1ccc(Oc2nc3ccccc3n3c(C)nnc23)cc1`: the Tm shift relative to glycine control is 12.7% (active).

As for `Cc1cccc(C)c1NC(=O)CSc1nc2c([nH]1)c(=O)n(C)c(=O)n2C`, the Tm shift relative to glycine control is -0.47% (inactive).

With `Cc1cccc(CC(=O)N2CCN=C2SCc2ccc([N+](=O)[O-])cc2)c1`, the Tm shift relative to glycine control was -0.64% (inactive).

With `CCCC(C(=O)OCCN(CC)CC)(c1ccccc1)c1ccccc1`, the Tm shift relative to glycine control was -1.26% (inactive).

For the molecule `COc1cc(/C=C/C(=O)OCC(=O)Nc2cccc(Oc3ccccc3)c2)ccc1O`, the Tm shift relative to glycine control is 16.3% (active).

Take `O=C(NCCN1C(=O)C2C3C=CC(C3)C2C1=O)Nc1ccccn1` (stereo not drawn): the Tm shift relative to glycine control was -0.55% (inactive).

Regarding `CCOC(=O)c1cc2cc(-c3c(C(=O)OCC)oc4cc(O)cc(O)c4c3=O)ccc2o1`, the Tm shift relative to glycine control was 22.4% (active).

Consider `CCOC(=O)CCP(=O)(O)C(O)(c1ccccc1)c1ccccc1`, for which the Tm shift relative to glycine control was -1.33% (inactive).

On to `O=C(NNc1ccccc1Cl)C(O)(c1cccc(C(F)(F)F)c1)c1cccc(C(F)(F)F)c1`, for which the Tm shift relative to glycine control is 27.5% (active).

Turning to `COc1ccc(C(CNC(=O)c2cccnc2SC)N2CCOCC2)cc1` (stereo not drawn), the Tm shift relative to glycine control is -0.34% (inactive).

Take `Cc1cc(C)nc(/N=C2\NC(=O)CC(C(=O)O)N2c2ccc(Cl)cc2Cl)n1` (stereo not drawn): the Tm shift relative to glycine control was -1.26% (inactive).

In the case of `COc1ccc2nc(NC(=O)c3ccc(Br)s3)sc2c1`, the Tm shift relative to glycine control was 31.3% (active).

`CC(C)c1ccc(C=NNc2ccc([N+](=O)[O-])cn2)cc1`: the Tm shift relative to glycine control is -2.51% (inactive).

Take `C/C(N)=C(/C#N)C(=O)COC(=O)c1cc(-c2ccc(C)cc2)nc2ccccc12`: the Tm shift relative to glycine control was -1.48% (inactive).

In the case of `CCOc1ccc(/C(O)=C2\C(=O)C(=O)N(c3ccc(OC)cc3)C2c2ccccc2[N+](=O)[O-])cc1` (stereo not drawn), the Tm shift relative to glycine control is -0.41% (inactive).

Consider `COc1ccc(C)cc1N(C(=O)Cn1nnc(-c2ccc(C)o2)n1)C(C(=O)NC1CCCC1)c1ccncc1` (stereo not drawn), for which the Tm shift relative to glycine control was 0.19% (inactive).

In the case of `O=C(COC(=O)c1ccc(Cl)nc1)NCc1ccc2c(c1)OCO2`, the Tm shift relative to glycine control was -1.93% (inactive).

Consider `O=C(COC(=O)c1ccco1)Nc1ccc(Cl)cn1`, for which the Tm shift relative to glycine control was -4.19% (inactive).

Take `CCCN(CC1COc2ccccc2O1)C(=S)Nc1ccc(C)cc1` (stereo not drawn): the Tm shift relative to glycine control was -4.99% (inactive).

`O=C(/C=C/c1ccc(Cl)cc1)Nc1ccc(Br)cn1`: the Tm shift relative to glycine control is 0.46% (inactive).

Regarding `CC1C(=O)Nc2ccc(S(=O)(=O)N3CCN(c4ccccc4F)CC3)cc2NC1=O` (stereo not drawn), the Tm shift relative to glycine control is 0.26% (inactive).

For the molecule `O=C1CCC(C(=O)N2CCCCO2)CN1Cc1cccc(C(F)(F)F)c1` (stereo not drawn), the Tm shift relative to glycine control is 0.67% (inactive).

Regarding `O=C(/C=C/c1ccccc1Cl)Nc1ccc(S(=O)(=O)Nc2ncccn2)cc1`, the Tm shift relative to glycine control was 3.4% (inactive).

Consider `COc1ccccc1NC(=O)CN(c1ccccc1OC)S(=O)(=O)c1ccccc1`, for which the Tm shift relative to glycine control was 0.31% (inactive).

Turning to `O=C(Nc1ccc(OCC(=O)N2CCOCC2)cc1)c1cc(F)c(F)cc1Cl`, the Tm shift relative to glycine control was -1.28% (inactive).

As to `CCn1c(SC)nc(O)c(C(c2ccc(OC)c(O)c2)c2c(O)nc(SC)n(CC)c2=O)c1=O`, the Tm shift relative to glycine control was -1.71% (inactive).

As to `CCOC(=O)C1=CN(Cc2ccc(Br)cc2)S(=O)(=O)N(C)C1C` (stereo not drawn), the Tm shift relative to glycine control was 16.8% (active).

For the molecule `O=C1CN(C(=O)CN2C(=O)NC3(CCCCC3)C2=O)c2ccccc2N1`, the Tm shift relative to glycine control was -0.31% (inactive).

With `CC(=O)c1ccc(N2CCN(S(=O)(=O)c3ccc4c(c3)CC(=O)N4C)CC2)cc1`, the Tm shift relative to glycine control was 4.97% (inactive).

Regarding `COC(=O)Nc1sc2nc(C)cc(C)c2c1-n1cccc1`, the Tm shift relative to glycine control was -4.15% (inactive).

On to `Cc1cc(C(=O)N2CCC(C(=O)O)CC2)c(C(F)(F)F)o1`, for which the Tm shift relative to glycine control was 2.93% (inactive).

With `Cc1nc2cc(NC(=O)Nc3cccc(F)c3)ccc2n1C`, the Tm shift relative to glycine control was -0.72% (inactive).

In the case of `Cc1cc(C)nc(NS(=O)(=O)c2ccc(N/C=C\C(=O)c3cccs3)cc2)n1`, the Tm shift relative to glycine control is -2.02% (inactive).

For `Nc1nc(SCC(=O)Nc2ccc(Cl)cc2C(F)(F)F)n[nH]1`, the Tm shift relative to glycine control was 0.67% (inactive).

With `CC(=O)c1ccc(N2CCN(C(=O)C3CCN(S(=O)(=O)c4ccc5c(c4)CC(C)N5C(=O)C4CC4)CC3)CC2)cc1` (stereo not drawn), the Tm shift relative to glycine control is 1.27% (inactive).

Regarding `Cc1nc2ccc(NC(=O)C3CCCCC3)cc2s1`, the Tm shift relative to glycine control was -3.66% (inactive).

Take `COc1ccc(C(CNC(=O)c2cc3c(s2)CCCC3)N2CCOCC2)cc1` (stereo not drawn): the Tm shift relative to glycine control was 53.2% (active).

Consider `O=C(N/N=C/c1c(Cl)[nH]c2ccccc12)c1sc2ccccc2c1Cl`, for which the Tm shift relative to glycine control was 28.2% (active).

Turning to `O=C(Nc1nccs1)C1CCCN1S(=O)(=O)c1cccc2cccnc12` (stereo not drawn), the Tm shift relative to glycine control is 0.08% (inactive).

Regarding `CCOC(=O)c1sc(NC(=O)c2sc(C)nc2C)nc1C`, the Tm shift relative to glycine control is 3.53% (inactive).

For the molecule `CCC(=O)c1ccc(OCC(=O)Nc2ccc3nc(C)sc3c2)cc1`, the Tm shift relative to glycine control is 0.32% (inactive).

With `Cc1cc(Cl)c(S(=O)(=O)NCCC(=O)O)cc1OCC(N)=O`, the Tm shift relative to glycine control was -2.09% (inactive).

In the case of `Cc1c(Cl)cccc1NC(=O)CSc1ccc(-c2cccnc2)nn1`, the Tm shift relative to glycine control is 0.4% (inactive).

`COc1ccc(NC(=S)N2CCC(NC(=O)c3cccc(F)c3)CC2)cc1`: the Tm shift relative to glycine control is 1.82% (inactive).

As for `COc1ccc(CNC(=O)c2cc(=O)c3c(C)cc(C)cc3o2)cc1`, the Tm shift relative to glycine control is -0.39% (inactive).

For `COc1cc2[nH]c(=S)n(Cc3ccc(F)cc3)c(=O)c2cc1OC`, the Tm shift relative to glycine control is 16.4% (active).

Consider `CC(C)(C)C(=O)Nc1cccc(-c2ccc[nH]2)n1`, for which the Tm shift relative to glycine control was 11.2% (active).

Take `Cc1ccc(C(=O)/C=C/Nc2ccc(S(=O)(=O)Nc3onc(C)c3C)cc2)cc1`: the Tm shift relative to glycine control was -6.78% (inactive).

Consider `Cc1ccc2[nH]cc(CCNC(=O)c3ccc([N+](=O)[O-])cc3)c2c1`, for which the Tm shift relative to glycine control is 9.11% (inactive).

Regarding `CCOc1ccc(CN2CCN(CCCc3ccccc3)C(CCO)C2)cc1` (stereo not drawn), the Tm shift relative to glycine control was 0.91% (inactive).
